Screening data deposited in PubChem by National Center for Advancing Translational Sciences (NCATS).
The list is not random: actives were taken first. Their share in the collection is about 19%.
Giardia killer = Small Molecules that selectively kill Giardia lamblia: qHTS | Giardia lamblia trophozoite viability | activity change, % at 7.66 µM, hits read low | hit rate 0.15% among 340,000; in the data active means activity change below about -80%; inconclusive means between about -30% and that limit;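 further: parasites exposed to compound for two days anaerobically before the ATP read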
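ATP-content bioluminescence gauges trophozoite survival. Cells (100/well) receive compound and incubate anaerobically for 48 hrs at 37 deg C; detection reagent follows for 15-30 min at room temperature.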
TDP1 block = qHTS Assay for Inhibitors of Tyrosyl-DNA Phosphodiesterase (TDP1); recombinant TDP1, AlphaScreen DNA substrate cleavage; Tyrosyl-DNA phosphodiesterase 1 (Homo sapiens), Q9NUW8; hit rate 0.28% among 350,000; Potency, µM (top dose mostly 130 µM), for inactives: top-dose activity change, negative = inhibition, most hits filed as inhibitors; AID 485290, 2010; further: potency means the concentration at half of the fitted maximal effect; nearly all actives have a fitted effect of over 40% in size
Target sequence (Q9NUW8 whole entry, looked up): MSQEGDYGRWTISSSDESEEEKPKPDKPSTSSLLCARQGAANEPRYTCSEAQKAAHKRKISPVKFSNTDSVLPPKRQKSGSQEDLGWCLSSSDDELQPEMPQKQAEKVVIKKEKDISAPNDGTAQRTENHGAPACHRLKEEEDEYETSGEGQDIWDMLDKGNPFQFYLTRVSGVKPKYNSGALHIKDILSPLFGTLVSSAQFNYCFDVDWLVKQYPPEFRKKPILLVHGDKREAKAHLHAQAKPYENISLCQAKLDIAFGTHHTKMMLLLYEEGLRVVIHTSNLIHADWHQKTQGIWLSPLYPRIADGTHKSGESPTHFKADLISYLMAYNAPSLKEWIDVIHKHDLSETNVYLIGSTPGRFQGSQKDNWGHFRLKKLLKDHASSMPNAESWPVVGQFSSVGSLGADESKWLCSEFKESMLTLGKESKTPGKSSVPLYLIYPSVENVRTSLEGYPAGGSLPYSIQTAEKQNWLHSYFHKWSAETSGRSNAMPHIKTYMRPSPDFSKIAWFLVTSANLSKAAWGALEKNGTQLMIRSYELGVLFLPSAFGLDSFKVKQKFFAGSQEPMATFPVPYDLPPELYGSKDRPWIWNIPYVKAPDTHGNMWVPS
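Recombinant human Tdp1 (E. coli-expressed, 1 nM final) preincubated with compounds 15 min at room temperature, then 5'-biotin/3'-phosphotyrosine-FITC DNA substrate (15 nM final) added for 5 min. AlphaScreen beads (10 ug/ml final) added 10 min; cleavage lowers signal.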
DT40 TDP1 no CPT = qHTS for Inhibitors of human tyrosyl-DNA phosphodiesterase 1 (TDP1): qHTS in cells in absence of CPT; DT40 Tdp1-/- hTDP1 cells, no CPT, ATP luminescence, 48 h; Potency, µM (series often up to 46.2 µM), for inactives: top-dose activity change, negative = growth inhibition, actives largely listed as inhibitors; hit rate 15% among 420,000; further: potency means the concentration at half of the fitted maximal effect; nearly all actives have a fitted effect of over 55% in size
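Chicken DT40 Tdp1-/- cells stably complemented with human TDP1 were seeded at 400 cells/well with DMSO in place of 20 nM camptothecin. After compound pinning, cells grew at least 48 hr at 37 °C; viability read by CellTiter-Glo luminescence.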
ELG1 DNA repair = qHTS screen for small molecules that inhibit ELG1-dependent DNA repair in human embryonic kidney (HEK293T) cells expressing luciferase-tagged ELG1 | AID 504467, 2011 | HEK293T ELG1-luciferase reporter, luminescence, 16 h; DNA damage induced by 5-fluorouridine | hit rate 2.3% among 330,000 | Potency, µM (highest dose often 46.1 µM), inactives show at the highest dose activity change, negative = inhibition, actives largely listed as inhibitors; further: potency means the concentration at half of the fitted maximal effect; nearly all actives have a fitted effect of over 55% in size
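DMSO vehicle served as the neutral condition. Each well held 2,000 cells given 5-fluorouridine plus compound; after 16 hr at 37 °C/5% CO2, ONE-Glo was added and luciferase measured 30 min later.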
IL-1B inflam inh = qHTS for Inhibitors of Inflammasome Signaling: IL-1-beta AlphaLISA Primary Screen; activity change, % at 57.5 µM; hit rate 4.7% among 360,000; AID 743279, 2014; THP-1 LPS/ATP IL-1B secretion, AlphaLISA, 16 h; stronger effect = lower value; in the data active means activity change below about -50%; inconclusive means mostly about -30% to -49%
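Secreted IL-1B measured by AlphaLISA bead assay after 16 h compound exposure of THP-1 cells; compounds (final up to 57.5 uM) added 1 h before LPS (250 ng/mL) and ATP (1.25 mM) stimulation; lower signal means less secretion.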
DT40 TDP1 CPT = qHTS for Inhibitors of human tyrosyl-DNA phosphodiesterase 1 (TDP1): qHTS in cells in presence of CPT; chicken DT40 Tdp1-/-;hTDP1 cells + 20 nM CPT, ATP luminescence, 48 h; Potency, µM (series often up to 46.2 µM), without a hit: at the highest dose activity change, negative = growth inhibition, hits mostly inhibitors; hit rate 12% among 420,000; further: potency means the concentration at half of the fitted maximal effect; nearly all actives have a fitted effect of over 55% in size
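Chicken DT40 Tdp1-/- cells stably complemented with human TDP1 were seeded at 400 cells/well in medium containing 20 nM camptothecin, exposed to pin-transferred compounds, and grown at 37 °C for at least 48 hr. Viability was read as ATP luminescence.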
Numbers without * were called inactive; ? = inconclusive; nt = not tested or not shown; [ ] = dose if it differs, or a comment. Unless noted, the call rests on the fitted dose curve; in most records, active means well fitted curve in the direction sought with a large enough effect; inconclusive means small, poorly fitted or top-dose-only effect, or another doubt; inactive means no such curve, though single readings can be large; an effect the other way counts as inactive or inconclusive. On the % scale 0 is the no-effect control and ±100 the full control effect.

SMILES	Giardia killer	TDP1 block	DT40 TDP1 no CPT	ELG1 DNA repair	IL-1B inflam inh	DT40 TDP1 CPT
CCCN1CCc2c(sc(NC(=S)NC(=O)c3ccccc3)c2C#N)C1	16	5%	?	?	0	21µM*
Cc1c(NC(=O)C(C)Sc2ncnc3ccccc23)c(=O)n(-c2ccccc2)n1C (stereo not drawn)	-15	2%	-10%	3%	21	0%
c1cnc(N2CCN(c3nc4ccccc4n4cnnc34)CC2)nc1	12	3%	-22%	-10%	-11	-12%
Cc1ccc(C2=CC(c3ccccc3C)n3c(nc4ccccc43)N2)cc1 (stereo not drawn)	nt	9%	?	nt	nt	?
CC(=O)Nc1ccc(NC(=O)c2c(C)c(-c3ccccc3)nc3ccccc23)cc1	1	nt	0%	nt	19	2%
CSc1sc(C(=O)NC(=O)NCc2ccncc2)c(C)c1-c1ccon1	3	-9%	16µM*	?	-13	?
CCOC(=O)c1sc2nc(N3CCOCC3)c3c(c2c1N)CCN(Cc1ccccc1)C3	28	6%	?	?	-24	?
CC(C)=CCC/C(C)=C/CNC(=O)C[C@H]1C[C@H](C(=O)N2CCOCC2)[C@@]2(C)c3[nH]c4ccc(Cl)cc4c3CCN2C1=O	14	4%[56.1 µM]	?	?	-65*	23µM*
O=C(c1cc2ccccc2oc1=O)N(Cc1ccco1)CC1CCCO1 (stereo not drawn)	2	-1%	-14%	3%	6	2%
CCN(CC)S(=O)(=O)c1ccc(C)c(NC(=S)N2CCN(C/C=C/c3ccccc3)CC2)c1	17	4%	12µM*	12µM*	-7	?
CCOc1ccccc1CNC(=O)C1CCN(c2nnc(C)c3c(C)n(-c4ccc(C)cc4)nc23)CC1	-11	0%	13µM*	?	-96*	5.8µM*
COC(=O)CS(=O)(=O)c1nc2ccccc2nc1N1CCCCC1	nt	-1%	13µM*	nt	nt	21µM*
CCC1CCCCN1C(=O)CSc1nc2c([nH]c3ccccc32)c(=O)n1-c1ccc(OC)cc1 (stereo not drawn)	nt	8%	18µM*	nt	nt	?
Cc1ccc(Cl)cc1NC(=O)C1CCCN(S(=O)(=O)c2c(C)noc2/C=C/N(C)C)C1 (stereo not drawn)	nt	4%	?	nt	nt	?
CCCC1O[C@@H]2C[C@H]3[C@@H]4CCC5=CC(=O)C=C[C@]5(C)[C@H]4[C@@H](O)C[C@]3(C)[C@]2(C(=O)CO)O1 (stereo partly drawn)	?	6%	?	7%	-65*	-3%
CCc1ccc(NC(=O)c2cnc(N3CCN(c4ccccn4)CC3)c3ccccc23)cc1	2	5%	6.5µM*	?	-19	7.3µM*
CCCCOc1ccc(Br)cc1/C(C)=N/NC1=NCCN1	25	6%	4.1µM*	?	-113*	4.6µM*
Cn1c(Cn2nnc3ccccc32)nnc1SCC(=O)Nc1nccs1	-6	3%	-100%	0%	0	-96%
Cc1cccc(NS(=O)(=O)c2cc(NC(=O)CC(=O)c3ccc([N+](=O)[O-])cc3)ccc2C)c1	nt	5%	nt	?	nt	nt
Cc1noc(C)c1COc1ccccc1C(=O)N(C)CC(=O)Nc1ccc(F)cc1	-24	nt	-15%	-6%	-1	8%
Cc1ccc(CCNC(=O)Cn2ncc3c([nH]c4ccc(C)cc43)c2=O)cc1	nt	3%	-10%	nt	nt	-10%
COCCCNC(=O)CCC(=O)Nc1ccc2nc(N3CCOCC3)cc(C)c2c1	-8	2%	-12%	?	10	2%
CCCCN(C)C(=O)c1ccc(Nc2nc(C(N)Cc3ccccc3)cs2)nc1 (stereo not drawn)	nt	nt	15µM*	nt	-7	23µM*
COc1ccc(N(C(=O)c2ccco2)C(C(=O)NC2CCCCC2)c2ccccc2)cc1 (stereo not drawn)	-15	nt	26µM*	nt	1	16µM*
O=C(CSc1ccc(-c2nc3ccccc3[nH]2)cn1)Nc1ccc(S(=O)(=O)NC2CC2)cc1	5	2%	21µM*	10%	11	26µM*
